Assay outcomes: PubChem, NMMLSC
GSH fluor: compound fluoresces at 488/530 nm on GSH beads; fluorescence (KMESF) at 10 µM; GSH beads flow cytometry, compound fluorescence 488/530 nm; hits give high values; 190,000 tested, 0.25% active; in the data active means fluorescence above about 89;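 further: glutathione beads carrying GST-tagged Bcl family fusion proteins plus one bare bead set; values are compound well signal with DMSO vehicle wells as background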
Avidin fluor: avidin bead compound fluorescence profile. Avidin beads, compound fluorescence 488/530 nm, flow cytometry; hits give high values. fluorescence (KMESF) at 10 µM. 220,000 tested, 0.38% active. AID 1775; in the data active means fluorescence above about 47
RGS7-Gao: modulates binding of RGS7 to human Galphao; P09471; Multiplexed bead flow cytometry; actives lie on both sides; binding response (% of control), % at 10 µM; 220,000 tested, 0.35% active; in the data active means binding response below about 49% or above about 150%; inconclusive means no clear call, values can overlap the other calls; inactive means in between;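 further: fluorescent Galphao held in activated GDP-AlF4 state binding bead-coupled RGS7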
Target sequence (P09471 whole entry, looked up): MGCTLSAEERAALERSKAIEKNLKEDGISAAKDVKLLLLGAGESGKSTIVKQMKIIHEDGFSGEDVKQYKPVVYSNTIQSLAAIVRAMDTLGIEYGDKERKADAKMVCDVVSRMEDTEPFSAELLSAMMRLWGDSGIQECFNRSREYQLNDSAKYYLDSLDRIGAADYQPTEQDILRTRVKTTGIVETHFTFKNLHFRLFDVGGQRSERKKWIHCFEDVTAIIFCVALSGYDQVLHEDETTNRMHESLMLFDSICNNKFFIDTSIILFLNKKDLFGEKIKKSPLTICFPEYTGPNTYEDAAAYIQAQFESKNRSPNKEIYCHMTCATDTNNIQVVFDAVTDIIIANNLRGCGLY
RGS16-Gao HTS: RGS16-Galphao interaction regulator (human). O15492+P09471. bead-based flow cytometry RGS16-Galphao binding, fluorescence; actives lie on both sides. binding response (% of control), % at 10 µM. 220,000 tested, 0.38% active;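 further: Galphao activated by GDP with aluminum fluoride before binding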
Target sequence (O15492 whole entry, looked up): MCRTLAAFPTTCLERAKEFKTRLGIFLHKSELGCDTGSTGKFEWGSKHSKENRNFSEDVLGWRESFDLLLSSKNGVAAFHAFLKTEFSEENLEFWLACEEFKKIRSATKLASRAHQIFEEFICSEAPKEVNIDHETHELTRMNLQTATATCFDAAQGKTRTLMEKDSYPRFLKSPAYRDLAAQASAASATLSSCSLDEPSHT
Target sequence (P09471 whole entry, looked up): as the sequence (P09471 whole entry, looked up) above
RGS4-Gao reg: human RGS4-Galphao interaction regulation | P09471 | Multiplexed bead flow cytometry, RGS4-Galphao binding; actives lie on both sides | binding response (% of control), % at 10 µM | 220,000 tested, 0.33% active | AID 1415; in the data active means binding response below about 49% or above about 150%; inactive means in between;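 further: fluorescent Galphao activated with aluminum fluoride binding bead-coupled RGS4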
RGS8-Gao: human RGS8-Galphao interaction regulation. P09471. response (percent of control binding), % at 10 µM. 220,000 tested, 0.34% active. multiplexed bead flow cytometry, RGS8-Galphao binding; actives lie on both sides; in the data active means response below about 60% or above about 140%; inactive means in between;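 further: Galphao activated as the GDP aluminium fluoride complex binding bead-coupled RGS8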
RGS4-Gao HTS: regulators of human RGS4-Galphao interaction; shares compounds with RGS16-Gao HTS; multiplexed bead flow cytometry, RGS–Galpha-o binding; RGS4–Galpha-o binding response, % at 10 µM; 1,600 tested, 99% active;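 further: fluorescently labeled Galpha-o bound to GDP with aluminium fluoride binding biotinylated RGS beads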
Avidin counter: biotin-avidin bead binding disruption counter-screen | streptavidin beads, fluorescein-biotin binding, flow cytometry | 1,700 tested, under 10 active | shares compounds with RGS16-Gao HTS | AID 1783 | inhibition, % at 10 µM;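 active means inhibition above 50%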;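 further: median green fluorescence of gated singlet beads compared with DMSO control wells; 0% = DMSO wells and 100% = complete loss of bead fluorescence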
RGS8-Gao confirm: RGS8-Galphao interaction regulation, single point confirmation; AID 1836; bead-based flow cytometry RGS8-Galphao binding, fluorescence; actives lie on both sides; 1,700 tested, 3% active; binding response (% of control), % at 10 µM; shares compounds with RGS16-Gao HTS; in the data active means binding response below about 72% or above about 130%; inactive means in between;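 further: Galphao activated as GDP AlF4 complex before binding bead RGS8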
RGS7-Gao single: confirmation of regulators of human RGS7-Galphao interaction; shares compounds with RGS16-Gao HTS; bead-based flow cytometry RGS7-Galphao binding; actives lie on both sides; response (percent of control binding), % at 10 µM; 1,700 tested, 7.8% active; in the data active means response below about 75% or above about 130%; inactive means in between;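 further: fluorescent Galphao activated with GDP and aluminum fluoride binding bead-coupled RGS7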
RGS16-Gao single: confirmation of regulators of human RGS16-Galphao interaction; shares compounds with RGS16-Gao HTS; bead-based flow cytometry, RGS16-Galphao binding; actives lie on both sides; response (% of control binding), % at 10 µM; 1,700 tested, 4% active; AID 1838; in the data active means response below about 74% or above about 130%; inactive means in between;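 further: Galphao activated as the GDP aluminium fluoride complex binding bead-coupled RGS16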
RGS4-Gao confirm: RGS4-Galphao interaction regulation, single point confirmation. 1,700 tested, 4% active. shares compounds with RGS16-Gao HTS. RGS4-Galphao binding, multiplexed bead flow cytometry; actives lie on both sides. binding response (% of control), % at 10 µM; in the data active means binding response below about 74% or above about 130%; inactive means in between
RGS19-Gao conf: RGS19-Galphao interaction regulation, single point confirmation; shares compounds with RGS16-Gao HTS; bead-based flow cytometry RGS19-Galphao binding; actives lie on both sides; response (percent of control binding), % at 10 µM; 1,700 tested, 5% active; AID 1841; in the data active means response below about 50% or above about 160%; inactive means in between;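 further: 100% = no compound control and 0% = blank background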
Numbers without * were called inactive; i = inactive; ? = inconclusive; . = not tested or not shown; [ ] = another dose, or the depositor's remark. Rows were chosen to be rich in hits. Some 1.2% of all compounds tested hit in one or more screens of this group. Unless noted, how the calls were made is not given here.

SMILES	GSH fluor	Avidin fluor	RGS7-Gao	RGS16-Gao HTS	RGS4-Gao reg	RGS8-Gao	Avidin counter	RGS8-Gao confirm	RGS7-Gao single	RGS16-Gao single	RGS4-Gao confirm	RGS19-Gao conf	others
CC(C(=O)NCc1ccc(F)cc1)c1ccc([N+](=O)[O-])cc1 (configuration not stated)	16	9	97	97	96	100	.	.	.	.	.	.
Cc1ccc(/C=C/C(=O)N2CCCC(C(N)=O)C2)o1 (configuration not stated)	.	7	?	102	102	99	.	.	.	.	.	.
COc1ccc(/C=C/C=C2\NC(=S)NC2=O)cc1	51	20	103	59	99	89	.	.	.	.	.	.
CC(c1ccccc1)N1CCc2[nH]c(=S)[nH]c(=O)c2C1 (configuration not stated)	14	15	113	154	111	113	.	.	.	.	.	.
CCCCC1(C)NC(=S)N2N1C(=S)NC2(C)CCCC (configuration not stated)	.	7	?	102	102	103	.	.	.	.	.	.
O=C(Cn1c2ccccc2c(=O)c2ccccc21)N/N=C/c1ccc(N2CCCC2)c([N+](=O)[O-])c1	9	12	90	97	91	98	.	.	.	.	.	.
CCC/C(O)=C1\C(=O)CC(c2ccccc2)CC1=NCCc1c(C)[nH]c2ccc(C)cc12 (configuration not stated)	16	2	52	14*	52	52*	.	.	.	.	.	.	RGS4-Gao HTS=52*
COc1ccc(NC(=O)CSc2ncnc3c2cnn3CCc2ccccc2)cc1	9	0	0.3*	-12*	-20*	19*	-1	100	101	101	103	103
COCCCNC(=O)C1CCC(CNS(=O)(=O)c2ccc(C)cc2)CC1 (configuration not stated)	12	10	?	96	94	98	.	.	.	.	.	.
CC(C)CC(=O)c1c[nH]c(C(=O)N2CCN(Cc3ccccc3)CC2)c1	12	11	?	96	99	97	.	.	.	.	.	.
CC(C)c1ccc(N(CC(=O)NN=C2CCN(C)CC2)S(=O)(=O)c2ccccc2)cc1	11	5	118	108	109	110	.	.	.	.	.	.
Cn1c(=O)c2c(ncn2CC(=O)Nc2ccccc2Sc2ccccc2)n(C)c1=O	15	14	102	104	105	101	.	.	.	.	.	.
Cc1ccc(S(=O)(=O)N2CCN(c3ccccn3)CC2)cc1	.	5	?	97	98	96	.	.	.	.	.	.
COc1ccc(C(NC(C)=O)c2ccc3cccnc3c2O)c(OC)c1 (configuration not stated)	13	7	56	15	55	47*	2	98	93	98	97	86	RGS4-Gao HTS=55*
COc1ccccc1-c1nnc(SCC(=O)Nc2ccc(S(N)(=O)=O)cc2)n1N	.	7	?	97	96	96	.	.	.	.	.	.
CCN(CC)CCN1C(=O)c2ccccc2NC1c1ccccc1F (configuration not stated)	23	3	90	23*	88	75	.	.	.	.	.	.	RGS4-Gao HTS=88*
CCNC(=S)N(Cc1ccco1)Cc1cc2cc(OCC)ccc2[nH]c1=O	11	10	97	98	98	98	.	.	.	.	.	.
O=C(O)COc1ccccc1/C=N/NC(=O)Cc1csc(Nc2cccc(C(F)(F)F)c2)n1	12	4	?	32	39*	40*	-1	104	103	105	101	108
CC(C)OC(=O)C1C(=O)CC(C)(O)C(C(=O)OC(C)C)C1c1ccccc1 (configuration not stated)	15	-1	1.8*	-3.2*	2.3*	5.7*	-2	101	101	102	101	103
O=C(Nc1ccc(-c2nc3ccccc3[nH]2)cc1)c1ccc2c(c1)OCO2	15	10	100	98	99	101	.	.	.	.	.	.
Nc1cnn(Cc2ccccc2F)c1	12	9	?	93	95	99	.	.	.	.	.	.
CC(CCc1ccccc1)NC(=O)CNC(=S)N(Cc1cccs1)C1CCCC1 (configuration not stated)	15	12	105	115	109	107	.	.	.	.	.	.
COc1ccc(-n2ncc3c(=O)n(CC(=O)Nc4ccc(S(=O)(=O)N5CCOCC5)cc4)cnc32)cc1	11	3	97	97	99	99	.	.	.	.	.	.
Cc1ccc(CN2CCN(/N=C/c3ccc(C(=O)O)cc3)CC2)cc1	9	14	98	98	100	100	.	.	.	.	.	.
Cc1cc(=O)oc2cc(OCC(=O)OCC(=O)NCCc3ccccc3)ccc12	7	22	102	100	99	102	.	.	.	.	.	.
SMILES	GSH fluor	Avidin fluor	RGS7-Gao	RGS16-Gao HTS	RGS4-Gao reg	RGS8-Gao	Avidin counter	RGS8-Gao confirm	RGS7-Gao single	RGS16-Gao single	RGS4-Gao confirm	RGS19-Gao conf	others
CCOC(=O)c1cccc(NC(=O)CSc2nc3ccccc3c(=O)n2CCOC)c1	24	0	13*	-10	23*	9.5*	2	109	111	108	109	97
CCOC(=O)/C(C#N)=N/Nc1c(C)n(C)n(-c2ccccc2)c1=O	11	9	103	101	102	103	.	.	.	.	.	.
O=C1C(=Cc2ccc(Br)o2)C(=O)c2ccccc21	8	-6	1.6*	8.3*	53	32*	.	.	.	.	.	.	RGS4-Gao HTS=53*
Cc1noc(C)c1CSc1ncnc2sc(C)c(C)c12	46	.	.	.	102	104	-1	102	98	102	103	96
Cc1noc(C)c1CSc1ncnc2sc3c(c12)CCCCC3	21	6	96	96	96	97	.	.	.	.	.	.
Cc1nn(-c2ccccc2)c(C)c1/C=N\N1CCN(c2ccc(Cl)cc2)CC1	17	.	.	.	.	.	0	99	101	102	102	91
COc1ccc(CN(C)C2c3ccccc3-c3ccccc32)cc1	16	6	109	186*[activator]	114	124	3	99	99	99	100	90	RGS4-Gao HTS=114*
O=C(C[n+]1cccc(CNC(=O)c2ccc(OC(F)F)cc2)c1)Nc1ccc(F)cc1	18	1	121	21*	116	91	0	105	106	105	107	118	RGS4-Gao HTS=116*
O=C1c2ccccc2C(=O)N1CCCCN(C(=O)c1cc([N+](=O)[O-])cc([N+](=O)[O-])c1)c1ccc(Cl)cc1	5	10	89	16*	91	71	i	102	102	110	104	120	RGS4-Gao HTS=91*
